Most compounds without a hit are left out; they make up all but 2.7% or so of the library.
gsp antagonist = antagonizes gsp, the McCune-Albright syndrome mutation; gsp-mutant cells, cAMP HTRF, 30 min; Potency, µM (series often up to 76.9 µM), inactives show top-dose activity change, negative = inhibition, hits mostly inhibitors; actives 0.4% (n = 340,000); calls by dose curve; cell line not stated here;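 further: intracellular cAMP measured with PDE inhibitor Ro 20-1724 present during compound exposure; potency means the concentration at half of the fitted maximal effect; on the % scale 0 is the no-effect control and ±100 the full control effect; nearly all actives have a fitted effect of over 65% in size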
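Cells in G418 medium, seeded 16-24 h, 37C; buffer exchange to DPBS + 1 mM CaCl2, 0.5 mM MgCl2, 0.05% BSA; cpds in DMSO + […] (300 uM stock), 30 min 37C; HTRF cAMP detection.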
ClpP mod = qHTS Assay for Activators of ClpP | ATP-dependent Clp protease proteolytic subunit (Bacillus subtilis (strain 168)), P80244 | purified B. subtilis ClpP, FRET peptide cleavage, 20 min | Potency, µM (titrated, usually from 57.5 µM), for inactives: at the top dose activity change, negative = active | actives 1.9% (n = 340,000) | AID 651965, 2013; active means well fitted falling curve with a large enough effect; inconclusive means small, poorly fitted or top-dose-only effect; inactive means no such curve, though single readings can be large or run the other way; further: potency means the concentration at half of the fitted maximal effect; the source files actives as falling curves though it sought activators and does not explain the sign; nearly all actives have a fitted effect of over 65% in size
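FRET quenching reversal measured ClpP activation: 10 microg/mL B. subtilis ClpP at pH 8 with the FRET-FV decapeptide, read at 430 nm after 320 nm excitation. The 20-min minus 0-min signal was scaled between DMSO/no-enzyme wells and ADEP (5.8 microM final).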
RXFP1 antagonist = blocks the human relaxin receptor RXFP1; Q9HBX9; HEK293-RXFP1, relaxin-stimulated cAMP HTRF, 30 min; hits give low values; activity change, negative = inhibition, % at 57.5 µM; actives 0.59% (n = 350,000);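 active means activity change of -60% or lower, but not beyond a set lower limit; inconclusive means change between -60% and -40%, or beyond the set limit; inactive means change above -40%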; further: on the % scale 0 is the no-effect control and ±100 the full control effect
Target sequence (Q9HBX9 whole entry, looked up): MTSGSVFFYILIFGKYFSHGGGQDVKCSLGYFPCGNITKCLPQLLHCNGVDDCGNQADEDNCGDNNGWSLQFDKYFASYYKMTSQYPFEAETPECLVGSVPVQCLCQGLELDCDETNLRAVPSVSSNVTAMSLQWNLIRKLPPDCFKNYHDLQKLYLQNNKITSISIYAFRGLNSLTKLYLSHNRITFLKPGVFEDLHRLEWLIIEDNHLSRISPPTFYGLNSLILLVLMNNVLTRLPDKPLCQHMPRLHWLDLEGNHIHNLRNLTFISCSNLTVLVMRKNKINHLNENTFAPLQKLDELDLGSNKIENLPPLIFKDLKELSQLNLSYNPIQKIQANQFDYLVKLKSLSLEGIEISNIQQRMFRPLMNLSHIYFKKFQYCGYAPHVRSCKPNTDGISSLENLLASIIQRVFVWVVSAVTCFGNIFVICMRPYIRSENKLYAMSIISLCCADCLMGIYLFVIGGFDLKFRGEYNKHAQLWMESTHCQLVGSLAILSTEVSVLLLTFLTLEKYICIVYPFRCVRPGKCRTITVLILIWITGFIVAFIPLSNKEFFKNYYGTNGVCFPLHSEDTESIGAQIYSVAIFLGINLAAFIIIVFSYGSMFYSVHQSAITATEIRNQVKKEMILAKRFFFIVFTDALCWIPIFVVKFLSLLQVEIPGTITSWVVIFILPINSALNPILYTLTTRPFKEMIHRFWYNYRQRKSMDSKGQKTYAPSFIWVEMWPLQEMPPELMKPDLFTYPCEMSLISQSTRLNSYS
pAkt inh = Akt phosphorylation inhibition; Neuro2A IGF-stimulated pAkt S473 HTRF, 20 min; hits give low values; activity change, % for hits at 50 µM; actives 0.32% (n = 360,000); in the data active means activity change below about -80%; inconclusive means mostly about -51% to -80%; further: on the % scale 0 is the no-effect control and ±100 the full control effect
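Neuro2A cells (4,500/well, DMEM with 0.5% FBS) were treated with compound at a single 50 µM final concentration, stimulated with 6 nM IGF for 20 min at 37 °C, and lysed. Phospho-Akt Ser473 was read by HTRF as 665/615 ratio ×10^4.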
RXFP1 agonist = activates the human relaxin receptor RXFP1; actives 0.3% (n = 370,000); Potency, µM (series often up to 57.5 µM), without a hit: at the highest dose activation, usual class: activators; HEK293T-RXFP1 cAMP TR-FRET, 30 min; response scale: percent of porcine relaxin response, buffer zero; Q9HBX9; active means well fitted activation curve with a large enough effect; inconclusive means small, poorly fitted or top-dose-only effect; further: potency means the concentration at half of the fitted maximal effect; on the % scale 0 is the no-effect control and ±100 the full control effect; nearly all actives have a fitted effect of over 60% in size
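HEK293T cells stably expressing RXFP1 were pretreated with the PDE4 inhibitor Ro 20174, exposed to compounds for 30 min at 37C, lysed, and cAMP was read by TR-FRET. Data normalized to buffer (basal) and 29 nM porcine relaxin (100%).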
gsp agonist = gsp mutant agonism; gsp mutant cells, cAMP HTRF, 30 min; Potency, µM (highest dose often 76.9 µM), for inactives: at the top dose activation (cAMP increase), hits mostly activators; actives 0.13% (n = 340,000); AID 624287; active means well fitted activation curve with a large enough effect; inconclusive means small, poorly fitted or top-dose-only effect, or another doubt; inactive means no such curve, though single readings can be large or run the other way; cell line not stated here;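 further: phosphodiesterase inhibitor Ro 20-1724 added with compounds to block cAMP breakdown; potency means the concentration at half of the fitted maximal effect; nearly all actives have a fitted effect of over 60% in size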
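Cells in DMEM/10% FBS with G418 were pretreated with compounds in DMSO plus […] (300 uM stock) for 30 min at 37C. cAMP was measured by HTRF (cAMP-d2 plus anti-cAMP antibody-K) after 30 min at room temperature.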
* = called active by the depositor; ! = not active in a repeat; [ ] = another dose, or the depositor's remark.

For Cc1noc2ncnc(N3CCN(c4cccc(Cl)c4)CC3)c12 the results were gsp antagonist 35µM*, ClpP mod -2%, RXFP1 antagonist -4, pAkt inh inactive, RXFP1 agonist 0% and gsp agonist 10%.
Screening Nc1ccc2nc(-c3cccs3)[nH]c2c1 returned gsp antagonist 15%, ClpP mod 10µM*, RXFP1 antagonist 17, pAkt inh inactive, RXFP1 agonist 27% and gsp agonist inconclusive.
`Cc1c(-c2ccccc2)[nH]n2c(=O)c3c(nc12)CCCC3` gave gsp antagonist -1%, ClpP mod 25µM*, pAkt inh inactive, RXFP1 agonist 3% and gsp agonist -114%.
Screening COc1ccccc1NS(=O)(=O)c1cccc(NC(=O)c2[nH]c(C)c(C(C)=O)c2C)c1 returned gsp antagonist inconclusive, ClpP mod -1%, RXFP1 antagonist -1, pAkt inh inactive, RXFP1 agonist -30% and gsp agonist -1%.
O=C(c1cnc2ccc(Cl)cc2c1Cl)N1CCOCC1 was read as gsp antagonist 0%, ClpP mod 0%, RXFP1 antagonist -1, pAkt inh inactive, RXFP1 agonist 1% and gsp agonist 2%.
For COc1ccc(CCNC(=O)C2=CC=CN3CCS(=O)(=O)N=C23)cc1 the results were gsp antagonist -1%, ClpP mod -21%, RXFP1 antagonist -2, pAkt inh inactive, RXFP1 agonist 1% and gsp agonist 21%.
`N#Cc1ccc2ccn(CC(=O)NC3CCCCC3)c2c1` gave gsp antagonist 17%, ClpP mod inconclusive, RXFP1 antagonist 12, pAkt inh inactive, RXFP1 agonist 11% and gsp agonist -10%.
c1ccc2[nH]c(-c3ccnc4ccccc34)nc2c1 was read as gsp antagonist -7%, ClpP mod 16µM*!, RXFP1 antagonist 10, pAkt inh inactive, RXFP1 agonist 1% and gsp agonist 12%.
Screening COC(=O)c1ccc2c(c1)NC(=O)c1ccccc1S2 returned gsp antagonist -2%, ClpP mod 1%, RXFP1 antagonist -6, pAkt inh inactive, RXFP1 agonist 1% and gsp agonist 4%.
Screening COc1cc(OC)c(C2Nc3c(C)cccc3-c3cc(C)nn32)cc1OC (stereo not given) returned ClpP mod inconclusive, RXFP1 antagonist -2 and RXFP1 agonist inconclusive.
Screening COc1ccc2oc(-c3ccc(NC(=O)c4ccc(Cl)cc4Cl)cc3)nc2c1 returned ClpP mod 35µM*, RXFP1 antagonist -8 and RXFP1 agonist 13%.
CC(C)C[C@H](NC(=O)N1CCn2c1nc1ccccc12)C(=O)NC1CCCCC1 was read as gsp antagonist 11%, ClpP mod -1%, RXFP1 antagonist -67*, pAkt inh inactive, RXFP1 agonist 1% and gsp agonist 38%.
`CCc1nc(N2CCC(C)CC2)c2oc3ccccc3c2n1` gave gsp antagonist -13%, ClpP mod 32µM*, RXFP1 antagonist -34, pAkt inh inactive, RXFP1 agonist 0% and gsp agonist -8%.
`CC(C)(C)c1nnc(NS(=O)(=O)c2ccc(N)cc2)s1` gave RXFP1 antagonist 8.
Screening CCCN(C(=O)COc1cc(=O)n(CC)c2ccccc12)c1ccc(C(C)C)cc1 returned ClpP mod -1%, RXFP1 antagonist -28 and RXFP1 agonist 0%.
COc1ccc(CCNS(=O)(=O)CCNC(=O)c2ccc3c(c2)OCO3)cc1 was read as gsp antagonist -9%, ClpP mod 0%, RXFP1 antagonist 11, pAkt inh inactive, RXFP1 agonist -1% and gsp agonist 19%[15.4 µM].
CCN1C(=O)C(CC(=O)NCCc2ccccc2)N(NC(=O)c2cccnc2)C1=S (stereo not given) was read as gsp antagonist 8%, ClpP mod 2%, RXFP1 antagonist 6, pAkt inh inactive, RXFP1 agonist 1% and gsp agonist -5%[15.4 µM].
For CCc1ccc2occ(CC(=O)Nc3c(C(=O)c4ccccc4)oc4ccccc34)c2c1 the results were ClpP mod 22µM*, RXFP1 antagonist 3 and RXFP1 agonist 6%.
O=C(Nc1c(-c2ccc3c(c2)OCO3)[nH][nH]c1=O)c1ccc2c(c1)OCO2 was read as ClpP mod -9% and pAkt inh inactive.
Screening Cc1cc(NCCC(C)C)n2nc(C)c(-c3ccccc3)c2n1 returned gsp antagonist -8%, ClpP mod 28µM*, RXFP1 antagonist -24, pAkt inh inactive, RXFP1 agonist -2% and gsp agonist 10%.
Screening CCOC(=O)N1CCN(c2c(F)cc3[nH]c(=S)[nH]c3c2Br)CC1 returned gsp antagonist 23%, ClpP mod -1%, RXFP1 antagonist -65*, pAkt inh inactive, RXFP1 agonist 5% and gsp agonist -25%.
O=C(c1coc(=O)c(Br)c1)N1CCCc2ccccc21 was read as gsp antagonist 4%, ClpP mod 13µM*, RXFP1 antagonist -9, pAkt inh inactive, RXFP1 agonist 2% and gsp agonist -33%.
`Cc1ccccc1CNC(=O)c1cccc(NC(=O)N2CCSc3ncccc32)c1` gave ClpP mod 32µM*, RXFP1 antagonist -6 and RXFP1 agonist -1%.
For CC(C)(C)OC(=O)N1CCC(c2c(C(=O)NCCN3CCOCC3)cnn2-c2cccc(Cl)c2)CC1 the results were ClpP mod 2%, RXFP1 antagonist -9 and RXFP1 agonist 2%.
Screening N#Cc1nc(-c2ccco2)oc1NCCCN1CCOCC1 returned gsp antagonist 10%, ClpP mod 3.5µM*, RXFP1 antagonist -2, pAkt inh inactive, RXFP1 agonist 0% and gsp agonist -1%.
`COc1ccc(C)cc1N(C(=O)c1ccccc1)c1nc2ccccc2s1` gave gsp antagonist 4%, ClpP mod -5%, RXFP1 antagonist -7, pAkt inh inactive, RXFP1 agonist -1% and gsp agonist 11%.
For Clc1cccc(CNCCCSc2nnnn2-c2ccccc2)c1 the results were ClpP mod 1%, RXFP1 antagonist -6 and RXFP1 agonist -2%.
`O=C(C1CCC(CNS(=O)(=O)c2cccs2)CC1)N1CCN(c2ccc(F)cc2)CC1` (stereo not given) gave gsp antagonist 35µM*, RXFP1 antagonist -8, pAkt inh inactive, RXFP1 agonist -3% and gsp agonist 22%.
